Data: PubChem BioAssay (NCATS)
Where “and” joins values, the source holds several entries; their conditions need not be identical. Equal values may be shown once. Records with an inconclusive call do not appear. A number with no mark means an inactive call. Calls of active or inactive are those of the source. Calls come from the whole dose curve; as a rule, active = well fitted activation curve with a large enough effect; inconclusive = small, poorly fitted or top-dose-only effect; inactive = no such curve, though single readings can be large or run the other way.

Molecular target: Cellular tumor antigen p53 (Homo sapiens) (UniProt P04637)
Test: Primary qHTS for small molecule compounds that upregulate eGFP-tagged delta133p53alpha (in N-terminal) cells. (AID 2060322); note: nearly all actives have a fitted effect of over 75% in size;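 for activation: series mostly up to about 56 µM; 0% = DMSO vehicle and 100% = reference activator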
Conditions: NCI-H358 eGFP-delta133p53alpha fluorescence, 24 h; activation: stronger effect = higher value
Summary of the method: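 NCI-H358 cells pre-induced 24 h with 10 ng/ml doxycycline to express N-terminal eGFP-delta133p53alpha, then dosed 24 h at 37C without doxycycline; fixed, Hoechst-stained, GFP intensity by laser scanning cytometry, normalized to DMSO (0%) and 57.5 uM 5-azacytidine (100%).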
Potency is the fitted concentration of half-maximal effect.

Cellular tumor antigen p53 (Homo sapiens), sequence (P04637 whole entry, looked up): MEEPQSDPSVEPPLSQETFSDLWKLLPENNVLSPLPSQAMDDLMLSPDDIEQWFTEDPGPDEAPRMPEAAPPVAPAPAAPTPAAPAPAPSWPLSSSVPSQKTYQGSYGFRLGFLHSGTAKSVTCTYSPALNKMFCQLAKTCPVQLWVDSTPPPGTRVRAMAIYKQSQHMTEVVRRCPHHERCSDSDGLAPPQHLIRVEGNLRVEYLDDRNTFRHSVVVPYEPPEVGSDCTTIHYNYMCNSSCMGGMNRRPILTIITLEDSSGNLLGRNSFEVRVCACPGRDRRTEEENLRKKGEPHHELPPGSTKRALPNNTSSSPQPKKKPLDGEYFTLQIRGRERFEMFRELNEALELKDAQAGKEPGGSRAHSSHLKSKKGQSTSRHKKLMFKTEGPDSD

| Structure (SMILES) | activation | Potency |
| --- | --- | --- |
| CC(=O)OC(C)OC(=O)C(C)c1ccc(-c2ccccc2)c(F)c1 (stereo not given) | -24.3% | – |
| Cc1cc(NS(=O)(=O)c2ccc(N)cc2)nc(C)n1 | -13.4% | – |
| CN(C(=O)C(Cl)Cl)c1ccc(OC(=O)c2ccco2)cc1 | 5.02% | – |
| Cc1[nH]c(C=C2C(=O)Nc3ccccc32)c(C)c1CCC(=O)O | – | 24.3 µM (active) |
| Cc1ccccc1OCC(O)CO (stereo not given) | 13% | – |
| COC(=O)C1=CO[C@@H](O)[C@@H]2C(CO)=CC[C@@H]12 | 4.38% | – |
| CC(C)(c1ccc(O)cc1)c1ccc(O)cc1 | -17.5% | – |
| CC(=O)OCC(=O)[C@@]1(O)CC[C@H]2[C@@H]3CCC4=CC(=O)C=C[C@]4(C)[C@@]3(F)[C@@H](O)C[C@@]21C | -10.7% | – |
| CCCCCCn1c(=O)c2c(ncn2C)n(C)c1=O | -5.08% | – |
| COc1cc(N)c(Cl)cc1C(=O)NC1CCN(Cc2ccccc2)CC1 | 17.6% | – |
| COc1cnc(NS(=O)(=O)c2ccc(N)cc2)nc1 | 2.51% and 10.3% | – |
| Cc1sccc1Br | 7.53% | – |
| CC[C@@]1(O)C(=O)OCc2c1cc1n(c2=O)Cc2c-1nc1ccccc1c2/C=N/OC(C)(C)C | – | 0.0978 µM (active) |
| O=C1Nc2cc(Cl)ccc2Oc2ccccc21 | -1.69% | – |
| C/C=C1\[C@H]2C=C(C)C[C@]1(N)c1ccc(=O)[nH]c1C2 | 5.08% | – |
| NCCCC[C@H](N[C@@H](CCc1ccccc1)C(=O)O)C(=O)N1CCC[C@H]1C(=O)O | -3.95% | – |
| C[C@@H](N)C(=O)O | 5.02% | – |
| CC(C)(C)NCC(O)COc1ccc(NC(=O)NC2CCCCC2)cc1 (stereo not given) | 5.08% | – |
| CC(=O)NS(=O)(=O)c1ccc(N)cc1 | -1.67% | – |
| Cc1cccc(Nc2ccncc2S(=O)(=O)NC(=O)NC(C)C)c1 | 14.1% and -1.67% | – |

| Structure (SMILES) | activation | Potency |
| --- | --- | --- |
| CCOC(N)=O | -2.82% | – |
| CCOc1cc(OCC)c(C(=O)CCC(=O)O)cc1OCC | -15.3% | – |
| CCn1cc(C(=O)O)c(=O)c2cnc(N3CCCC3)nc21 | 3.95% | – |
| CCN(C)C(=O)Oc1cccc([C@H](C)N(C)C)c1 | 6.21% and 13.7% | – |
| CC[C@H](CC[C@@H](C)[C@H]1CC[C@H]2[C@@H]3CC=C4C[C@@H](O)CC[C@]4(C)[C@@H]3CC[C@]12C)C(C)C | -21.3% | – |
| COc1ccnc2c1CCCCC2S(=O)c1nc2ccccc2[nH]1 (stereo not given) | 11.9% | – |
| CCCCC(CC)CN=C(N)NC(N)=NCCCCCCN=C(N)NC(N)=NCC(CC)CCCC (stereo not given) | – | 13.8 µM (active) |
| Nc1nc(NCc2ccccc2)c2[nH]cnc2n1 | 6.7% | – |
| CN(C)C(=O)Nc1ccc(Cl)c(Cl)c1 | 13.4% | – |
| CCOC(=O)Nc1ccc2c(c1)N(C(=O)CCN1CCOCC1)c1ccccc1S2 | 4.18% | – |
| O=C(CCc1ccc(O)cc1)c1c(O)cc(O)cc1O[C@@H]1O[C@H](CO)[C@H](O)[C@H](O)[C@H]1O | 1.26% | – |
| COc1ccccc1OCC(O)COC(N)=O (stereo not given) | -36.8% and 17.3% | – |
| C[N+]12CCC(CC1)C(OC(=O)C(O)(c1ccccc1)c1ccccc1)C2 (stereo not given) | -8.47% | – |
| COc1cc2nc(N3CCCCC3)nc(NC3CCN(C)CC3)c2cc1OC | – | 38.5 µM (active) |
| CC(=O)Nc1cccc(O)c1 | -4.18% | – |
| COc1ccc(-c2cc(=S)ss2)cc1 | -4.18% | – |
| CCC(=O)Oc1ccc2c(c1)CC[C@@H]1[C@@H]2CC[C@@]2(C)[C@H]1C[C@@H](OC(=O)CC)[C@@H]2OC(=O)CC | -8.47% | – |
| O=C(Nc1ccc(Oc2ccc(Cl)cc2)c(Cl)c1)c1cc(I)cc(I)c1O | -20.9% | – |
| CN(C)c1cc(NC(=O)CNC(C)(C)C)c(O)c2c1C[C@@H]1C[C@H]3[C@H](N(C)C)C(=O)C(C(N)=O)=C(O)[C@@]3(O)C(=O)C1=C2O | -7.92% | – |
| CCN(CC)CCNC(=O)COc1ccc(Cl)cc1 | 19.2% | – |
